Laboratory results reported in PubChem BioAssay AID1159580 (chemical genetic matrix, 2015).
“And” between values parts separate entries of the source, which are not always exact repeats. Equal entries are not always repeated. Out of some 5,500 compounds screened, about 2,000 (36%) were called active. Not shown: some 18% with an inconclusive outcome. Cut-off read from the data, not from the text of the source: active = normalized growth mostly below about 0.91 (no sharp cut-off); inconclusive = no clear call, values can overlap the other calls; inactive = mostly above about 0.92. The list shows a part of the results.

Assay: chemical genetic growth profiling, strain panel (AID 1159580);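 note: tested at 20 µM; growth read once vehicle control cultures reached saturation at 30 °C; 1 = growth at the plate median or of vehicle wells; lower values mean less growth of the strain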
Conditions: S. cerevisiae deletion strains, growth OD
[1] = locus YAL013W, strain DEP1, hits give low values
[2] = locus YBR229C, strain ROT2, hits give low values
[3] = locus YCL061C, strain MRC1, hits give low values
[4] = locus YDL101C, strain DUN1, hits give low values
[5] = locus YEL061C, strain CIN8, hits give low values
[6] = locus YGR078C, strain PAC10, hits give low values
[7] = locus YHR030C, strain SLT2, hits give low values
[8] = locus YJR043C, strain POL32, hits give low values
[9] = locus YLR039C, strain RIC1, hits give low values
[10] = locus YLR262C, strain YPT6, hits give low values
[11] = locus YNL128W, strain TEP1, hits give low values
[12] = locus YNL322C, strain KRE1, hits give low values
[13] = locus YPL055C, strain LGE1, hits give low values
[14] = locus YPL241C, strain CIN2, hits give low values
[15] = locus YDR150W, strain NUM1, hits give low values
[16] = locus YHR087W, strain rtc3, hits give low values
[17] = locus YJR075W, strain HOC1, hits give low values
[18] = locus YKL190W, strain CNB1, hits give low values
[19] = locus YLR058C, strain SHM2 (second series), hits give low values
[20] = locus YLR085C, strain ARP6, hits give low values
[21] = locus YML094W, strain GIM5, hits give low values
[22] = locus YMR219W, strain ESC1, hits give low values
[23] = locus YNL153C, strain GIM3, hits give low values
[24] = locus YNL298W, strain CLA4 (second series), hits give low values
[25] = locus YNR030W, strain Alg12, hits give low values
[26] = locus YPR135W, strain CTF4, hits give low values

Measured: normalized growth

NC(=O)N1c2ccccc2C=Cc2ccccc21
inactive: [1] 1 | locus YAL021C, strain ccr4, hits give low values 1.03 | locus YAL026C, strain drs2, hits give low values 1.02 | locus YAL030W, strain snc1, hits give low values 1.04 | locus YAL040C, strain CLN3, hits give low values 1.01 | locus YBL061C, strain skt5, hits give low values 1.03 | locus YBR009C, strain hhf1, hits give low values 1.02 | locus YBR021W, strain FUR4, hits give low values 1.03 | locus YBR023C, strain chs3, hits give low values 1.02 | locus YBR171W, strain sec66, hits give low values 1.03 | [2] 1.03 | locus YBR231C, strain swc5, hits give low values 1.04 | locus YBR279W, strain paf1, hits give low values 1.02 | locus YCL011C, strain gbp2, hits give low values 1.02 | locus YCL016C, strain dcc1, hits give low values 1.02 | locus YCL029C, strain bik1, hits give low values 1.01 | [3] 1.02 | locus YCL069W, strain vba3, hits give low values 1.03 | locus YCR088W, strain abp1, hits give low values 1.01 | locus YDL005C, strain med2, hits give low values 1.02 | locus YDL035C, strain GPR1, hits give low values 1.07 | locus YDL040C, strain nat1, hits give low values 1.03 | locus YDL074C, strain BRE1, hits give low values 1.03 | [4] 1.01 | locus YDL185W, strain tfp1, hits give low values 0.963 | locus YDL192W, strain arf1, hits give low values 0.996 | locus YDR001C, strain nth1, hits give low values 1.01 | locus YDR069C, strain doa4, hits give low values 1.04 | locus YDR101C, strain arx1, hits give low values 1.01 | locus YDR137W, strain rgp1, hits give low values 1.07 | locus YDR159W, strain sac3, hits give low values 1.03 | locus YDR162C, strain NBP2, hits give low values 1.03 | locus YDR195W, strain ref2 1.06 | locus YDR297W, strain sur2, hits give low values 1.02 | locus YDR318W, strain mcm21, hits give low values 1.01 | locus YDR334W, strain swr1, hits give low values 1.03 | locus YDR335W, strain msn5, hits give low values 1.02 | locus YDR363W, strain ESC2, hits give low values 1 | locus YDR388W, hits give low values 1.01 | locus YDR392W, strain spt3, hits give low values 0.984 | locus YDR502C, strain sam2, hits give low values 0.993 | locus YEL003W, strain gim4, hits give low values 1.02 | locus YEL037C, strain rad23, hits give low values 1.02 | locus YEL061C, strain CIN8 (second series), hits give low values 1.01 | [5] 1.01 | locus YER002W, strain NOP16, hits give low values 1.04 | locus YER015W, strain faa2, hits give low values 1.03 | locus YER016W, strain bim1, hits give low values 1.02 | locus YER110C, hits give low values 0.979 | locus YER111C, strain swi4, hits give low values 1.03 | locus YER155C, strain BEM2 (second series), hits give low values 1.01 | locus YER155C, strain BEM2, hits give low values 1.01 | locus YER167W, strain BCK2, hits give low values 1.01 | locus YFR010W, strain ubp6, hits give low values 1.05 | locus YGL078C, strain dbp3, hits give low values 0.991 | locus YGL086W, strain mad1, hits give low values 1.01 | locus YGL167C, strain pmr1, hits give low values 1.03 | locus YGL173C, strain kem1, hits give low values 1.04 | locus YGL227W, strain vid30, hits give low values 1.01 | locus YGL240W, strain doc1, hits give low values 1.02 | locus YGL248W, strain PDE1, hits give low values 1.05 | locus YGL253W, strain hxk2, hits give low values 1.01 | [6] 1.02 and 1.01 | locus YGR135W, strain pre9, hits give low values 0.99 | locus YGR252W, strain gcn5, hits give low values 1.06 | locus YHR013C, strain ard1, hits give low values 1.02 | locus YHR027C, strain rpn1, hits give low values 1.02 | [7] 1.01 and 1 | locus YHR079C, strain IRE1 (second series), hits give low values 0.98 | locus YHR079C, strain IRE1, hits give low values 0.99 | locus YHR094C, strain hxt1, hits give low values 1 | locus YHR129C, strain ARP1, hits give low values 0.997 | locus YHR142W, strain chs7, hits give low values 1.02 | locus YHR200W, strain rpn10, hits give low values 0.995 | locus YIL066C, strain RNR3, hits give low values 1.04 | locus YIL073C, strain SPO22, hits give low values 1.05 | locus YIL125W, strain kgd1, hits give low values 1 | locus YIR030C, strain dcg1, hits give low values 0.976 | locus YJL092W, strain hpr5, hits give low values 1.03 | locus YJL095W, strain BCK1 (second series), hits give low values 1.03 | locus YJL095W, strain BCK1, hits give low values 0.972 and 0.988 | locus YJL115W, strain asf1, hits give low values 1.03 | locus YJL129C, strain trk1, hits give low values 1.04 | locus YJL134W, strain LCB3, hits give low values 1.02 | locus YJL154C, strain vps35, hits give low values 1.01 | locus YJL164C, strain tpk1, hits give low values 1.01 | locus YJL166W, strain qcr8, hits give low values 1.02 | locus YJL168C, strain set2, hits give low values 0.994 | locus YJL187C, strain SWE1 (second series), hits give low values 1.02 | [8] 1.09 | locus YJR066W, strain TOR1, hits give low values 0.99 | locus YKL009W, strain mrt4, hits give low values 0.918 | locus YKL068W, hits give low values 1.01 | locus YKL085W, strain MDH1 (second series), hits give low values 0.986 | locus YKL085W, strain MDH1, hits give low values 0.986 | locus YKL160W, strain elf1, hits give low values 1.03 | locus YKR001C, strain vps1, hits give low values 0.989 | locus YKR026C, strain gcn3, hits give low values 1.01 | locus YKR091W, strain srl3, hits give low values 1.01 | locus YLL001W, strain dnm1, hits give low values 1.02 | locus YLL026W, hits give low values 1.03 | locus YLL041C, strain sdh2, hits give low values 1.02 | locus YLR027C, strain aat2, hits give low values 1.02 | [9] 1.09 | locus YLR058C, strain SHM2, hits give low values 1.01 | locus YLR102C, strain apc9, hits give low values 1.01 | locus YLR113W, strain HOG1, hits give low values 0.972 | locus YLR221C, strain rsa3, hits give low values 1.01 | locus YLR258W, strain gsy2, hits give low values 1.02 | locus YLR262C, strain YPT6 (second series), hits give low values 1.03 | [10] 1.1 | locus YLR268W, strain sec22, hits give low values 0.993 | locus YLR320W, strain mms22, hits give low values 1.03 | locus YLR330W, strain CHS5, hits give low values 1 | locus YLR342W, strain FKS1 (second series), hits give low values 1.12 | locus YLR342W, strain FKS1, hits give low values 1.03 | locus YLR357W, strain rsc2, hits give low values 1.09 | locus YLR370C, strain arc18, hits give low values 1.02 | locus YLR371W, strain rom2, hits give low values 0.994 | locus YLR384C, strain iki3, hits give low values 1.02 | locus YLR418C, strain cdc73, hits give low values 0.959 | locus YML016C, strain PPZ1, hits give low values 1.02 | locus YML032C, strain rad52, hits give low values 1 | locus YML120C, strain ndi1, hits give low values 1.03 | locus YML124C, strain tub3, hits give low values 0.998 | locus YMR058W, strain fet3, hits give low values 1.01 | locus YMR078C, strain ctf18, hits give low values 0.989 | locus YMR125W, strain sto1, hits give low values 1.03 | locus YMR129W, hits give low values 1.01 | locus YMR205C, strain PFK2, hits give low values 1.03 | locus YMR223W, strain ubp8, hits give low values 0.993 | locus YMR231W, strain pep5, hits give low values 1.03 | locus YMR263W, strain SAP30, hits give low values 1.01 | locus YMR307W, strain GAS1, hits give low values 1.18 | locus YNL067W, strain RPL9B, hits give low values 1.02 | locus YNL071W, strain lat1, hits give low values 1.02 | [11] 1 | locus YNL175C, strain NOP13, hits give low values 1.05 | locus YNL183C, strain NPR1, hits give low values 0.948 | locus YNL197C, strain WHI3, hits give low values 1.03 | locus YNL209W, strain ssb2, hits give low values 1.02 | locus YNL224C, strain SQS1, hits give low values 1.02 | locus YNL233W, strain BNI4, hits give low values 0.981 | locus YNL248C, strain rpa49, hits give low values 1.05 | locus YNL250W, strain rad50, hits give low values 0.98 | locus YNL271C, strain bni1, hits give low values 0.977 | locus YNL298W, strain CLA4, hits give low values 0.976 | locus YNL307C, strain MCK1, hits give low values 1 | locus YNL322C, strain KRE1 (second series), hits give low values 1.03 | [12] 1.01 | locus YNR049C, strain mso1, hits give low values 1.03 | locus YNR052C, strain pop2, hits give low values 0.994 | locus YOL006C, strain TOP1, hits give low values 1.02 | locus YOL012C, strain htz1 1.53 | locus YOL147C, strain pex11, hits give low values 0.998 | locus YOR001W, strain rrp6, hits give low values 1.04 | locus YOR061W, strain CKA2, hits give low values 1.01 | locus YOR069W, strain VPS5, hits give low values 1.04 | locus YOR070C, strain gyp1, hits give low values 1.03 | locus YOR080W, strain dia2, hits give low values 1.04 | locus YOR083W, strain WHI5 (second series), hits give low values 0.999 | locus YOR083W, strain WHI5, hits give low values 1.03 | locus YOR106W, strain vam3, hits give low values 1.04 | locus YOR136W, strain idh2, hits give low values 0.997 | locus YOR144C, strain elg1, hits give low values 1 | locus YOR184W, strain ser1, hits give low values 0.981 | locus YOR231W, strain MKK1, hits give low values 1 | locus YOR265W, strain rbl2, hits give low values 1.03 | locus YOR270C, strain vph1, hits give low values 1.1 | locus YOR290C, strain snf2, hits give low values 1.01 | locus YOR316C, strain cot1, hits give low values 0.998 | locus YPL051W, strain arl3, hits give low values 1.03 | [13] 1.01 | locus YPL078C, strain atp4, hits give low values 1.02 | locus YPL106C, strain sse1, hits give low values 1.05 | locus YPL240C, strain hsp82, hits give low values 1.02 | [14] 1.02 and 1.01 | locus YPL256C, strain CLN2, hits give low values 1 | locus YPR119W, strain clb2, hits give low values 0.996 | locus YPR141C, strain kar3, hits give low values 0.992 | locus YPR163C, strain tif3, hits give low values 1 | locus YPR167C, strain met16, hits give low values 0.991 | strain wtn01, hits give low values 1.01

Cc1ccc(N=Nc2c(C)[nH]n(C)c2=O)cc1
active: [1] 0.931 | [2] 0.921 | locus YDL134C, strain PPH21, hits give low values 0.886 | [5] 0.839 | [7] 0.433 | [8] 0.896 | [9] 0.332 | [20] 0.407 | [10] 0.352 | [21] 0.822 | [14] 0.82 | [26] 0.431
inactive: [4] 0.918 | [15] 0.92 | [6] 0.959 | [16] 0.974 | [17] 0.969 | [18] 0.946 | [19] 0.955 | [22] 0.964 | [23] 0.945 | [24] 0.87 | [12] 0.991 | [25] 0.897 | [13] 0.847

Cc1[nH]n(C)c(=O)c1N=Nc1ccc(Cl)cc1
inactive: [15] 0.835 | locus YGR229C, strain SMI1, hits give low values 0.979 | [16] 0.926 | [8] 0.945 | [17] 0.912 | [11] 0.965 | [12] 0.96 | [13] 0.78
active: [1] 0.892 | [2] 0.886 | [3] 0.864 | [4] 0.82 | [5] 0.598 | [6] 0.906 | [7] 0.143 | locus YJL187C, strain SWE1, hits give low values 0.875 | [18] 0.915 | [9] 0.342 | [19] 0.912 | [20] 0.115 | [10] 0.393 | [21] 0.764 | [22] 0.924 | [23] 0.894 | [24] 0.689 | [25] 0.881 | [14] 0.753 | [26] 0.242
